An excerpt weighted towards active compounds, which were near 1.3% of everything screened.
TRPML1 agonist: agonists of human TRPML1 channel. Q9GZU1. TRPML1-expressing cells, Ca2+ dye fluorescence, FDSS. activation, % (test concentration not listed). hit rate 0.12% among 410,000; note: 0% is about no effect
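Calcium fluorescence on an FDSS kinetic reader gave the read-out. Tet-induced TRPML1-DL cells were plated overnight, dye-loaded (Ca8 with quencher, 45-90 min, room temperature, dark), then read 110 s after compound addition, and again 110 s after 4uM final 54-4 (EC80).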
TSG101-PTAP inh: blocks PTAP/TSG101 interaction to inhibit HIV-1 budding; Q99816; Fluorescence polarization, FITC-PTAP peptide / Tsg101 binding; Potency, µM (highest dose often 115 µM), without a hit: at the top dose activity change, negative = inhibition, usual class: inhibitors; 340,000 tested, under 10 active; active = well fitted inhibition curve with a large enough effect in the main read-out, with a control signal flat, not every such curve was filed as active; inconclusive = small, poorly fitted or top-dose-only effect, or effect the other way, or a change in a side signal; inactive = no such curve, though single readings can be large or run the other way; note: potency is the fitted concentration of half-maximal effect; % of control where 0% means no effect
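Compounds were pin-transferred onto Tsg101 binding domain (10 uM final) in HEPES pH 7.5 buffer, then FITC-PTAP peptide was added at 50 nM final. After 20 min at RT, polarization reported peptide displacement across a qHTS concentration series.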
TRPML1 inh: inhibitors of human TRPML1 channel; hit rate 0.02% among 390,000; AID 624415; activity change, negative = inhibition, % (concentration not given with the values); TRPML1-inducible cells, Ca2+ dye fluorescence, FDSS; hits give low values; inhibition of EC80 agonist-evoked calcium signal; Q9GZU1; in the data active = activity change below about -50%; inconclusive = between about -30% and that limit;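 note: stimulus is agonist 54-4 at its EC80 concentration; % is set by controls: 0 for no effect and ±100 for the full control effect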
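TRPML1-DL cells, Tet-induced overnight (~16 h, 37 °C) at 1,500 cells/well, were loaded with Ca8 no-wash dye plus quencher for 45-90 min at room temperature. Compounds were pinned during FDSS kinetic reading; agonist 54-4 at EC80 (4 uM final) then added.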
BRCA1 expr act: increases BRCA1 expression. hit rate 1.1% among 380,000. Potency, µM (top dose mostly 46.1 µM), for the others: at the top dose activation, hits mostly activators. MCF7-BRCA1-FFLuc reporter, luminescence, 48 h; response scale: scaled: vehicle 0%, 10 µM genistein 100%. AID 624202; active = well fitted activation curve with a large enough effect; inconclusive = small, poorly fitted or top-dose-only effect; inactive = no such curve, though single readings can be large or run the other way; note: potency is the fitted concentration of half-maximal effect; nearly all actives have a fitted effect of over 80% in size
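Luminescence from a BRCA1-driven firefly luciferase in MCF7 cells was read after 48 h compound exposure at 37 C. Data normalized against DMSO and a 10microM genistein activation control, then curve-fitted across the titration.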
PKM2 act: PKM2 (human) enzyme activation; P14618; purified PKM2, Kinase-Glo ATP luminescence, activation; response scale: 0% is enzyme alone, no compound; Potency, µM (highest dose often 57.5 µM), inactives show at the highest dose activation, hits mostly activators; hit rate 0.34% among 260,000; AID 1631; active = well fitted activation curve with a large enough effect; inconclusive = small, poorly fitted or top-dose-only effect; inactive = no such curve, though single readings can be large or run the other way; note: potency is the fitted concentration of half-maximal effect; % is set by controls: 0 for no effect and ±100 for the full control effect; nearly all actives have a fitted effect of over 55% in size
Target sequence (P14618 whole entry, looked up): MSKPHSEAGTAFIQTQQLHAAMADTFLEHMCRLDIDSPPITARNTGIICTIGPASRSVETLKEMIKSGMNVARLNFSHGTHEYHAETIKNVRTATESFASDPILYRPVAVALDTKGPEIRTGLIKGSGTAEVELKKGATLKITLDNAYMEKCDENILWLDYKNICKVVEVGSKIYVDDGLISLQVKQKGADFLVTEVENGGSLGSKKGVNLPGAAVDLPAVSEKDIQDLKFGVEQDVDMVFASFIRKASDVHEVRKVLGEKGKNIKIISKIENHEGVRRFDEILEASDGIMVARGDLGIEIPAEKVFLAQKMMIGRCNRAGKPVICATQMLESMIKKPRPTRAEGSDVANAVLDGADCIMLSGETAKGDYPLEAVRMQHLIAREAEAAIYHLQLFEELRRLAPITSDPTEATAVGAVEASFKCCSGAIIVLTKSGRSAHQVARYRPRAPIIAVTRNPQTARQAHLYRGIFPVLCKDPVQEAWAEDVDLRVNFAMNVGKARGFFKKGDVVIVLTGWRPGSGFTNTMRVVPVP
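Kinase-Glo luminescence reports ATP generated from ADP (0.1 mM) and PEP (0.5 mM) by purified hPK-M2 after 1 h at room temperature, pH 7.2 imidazole buffer; intermediate enzyme activity allows detecting inhibitors and activators.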
IL2 activator: IL-2 activation; IL-2 activation reporter assay, cell-based qHTS; stimulated with anti-CD3/CD4/CD28 beads; in transgenic mouse T cells; activation, % (series mostly up to about 46 µM); hit rate 0.065% among 360,000; AID 652025; note: 0% is about no effect
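Screening format: compound pinned onto unstimulated transgenic mouse T cells, 60 min incubation, then anti-CD3/anti-CD4/anti-CD28 bead stimulation for 18 hours at 37 degrees C, followed by EGFP and DsRed detection.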
* marks the source's active call; other numbers are inactive results; ? = inconclusive; . = not tested or not shown. Cut-off read from the data, not from the text of the source, unless noted: active = activation above about 50%; inconclusive = mostly about 30% to 49%; inactive = weaker than that.

SMILES	TRPML1 agonist	TSG101-PTAP inh	TRPML1 inh	BRCA1 expr act	PKM2 act	IL2 activator
CN(C)c1ccc(/C=C/c2cc3ccccc3c[n+]2C)cc1	0	.	.	.	.	.
CN(C)Cc1c(O)ccc2cc(-c3nc4ccccc4n3C)c(=O)oc12	7	-15%	-10	13µM*	7%	-1
Cc1ccc(C(=O)Nc2ccc3c(c2)ncn3C)cc1	0	-2%	-2	?	-13%	-3
CCc1nnc(NC(=O)Nc2ccccc2OC)s1	0	-1%	-7	6.3µM*	1%	-3
CC(C)n1c(SCC(=O)Nc2ccc3c(c2)OCO3)nc2c1c(=O)n(C)c(=O)n2C	0	-8%	-3	-26%	15%	-2
c1ccc(-c2nc(-c3ccncc3)no2)cc1	-1	-1%	8	?	6%	0
Cc1ccc(NC(=O)CN(C)C(=O)CSc2ncc(C(F)(F)F)cc2Cl)cc1	1	0%	-11	41%	-4%	0
Cc1ccc(CNc2ccc3c(c2)ncn3C)cc1	0	-10%	-2	5µM*	-9%	-1
Cc1ccc(Nc2ncnc3ccccc23)cc1	2	0%	21	5.6µM*	-3%	-1
O=S(=O)(NCC1(N2CCOCC2)CCCCC1)c1ccccc1Cl	0	-2%	-5	1%	.	-3
Cc1cc(/C=C2/NC(=S)NC2=O)c(C)n1-c1cccnc1	5	23%	14	39%	-6%	2
Nc1c(C(=O)Nc2ccc3c(c2)OCCO3)nnn1Cc1cccc(Cl)c1	1	-4%	10	3.2µM*	.	0
O=C(Nc1ccc(C(=O)N2CCOCC2)cc1)Nc1cccc(Cl)c1	1	1%	-8	11µM*	-8%	-2
COc1ccc(N/N=C(\C#N)C(=N)N2CCCCC2)cc1	-1	2%	1	7.9µM*	-12%	1
Nc1c(Br)cc(/C=C2\C=Cc3ccccc32)cc1Br	-1	.	.	-4%	.	.
COc1cc(/C=C2\SC(=Nc3ccccc3)NC2=O)cc(Cl)c1O	77*	?	-18	-38%	.	7
Cn1c(=O)oc2cc(S(=O)(=O)Nc3cccc(C(=O)O)c3)ccc21	-1	-4%	5	-7%	-2%	0
COc1ccc(Cl)cc1Nc1ccc2cc(S(=O)(=O)N3CCCCC3)ccc2n1	4	.	8	.	.	.
O=C(Nc1nccs1)[C@@H]1CC=C[C@@H]2CCN(C3CCCCC3)C(=O)[C@@H]21	-1	.	.	.	.	.
Nc1nc(SCC(=O)O)c2[nH]cnc2n1	0	.	.	3%	.	.
Cc1ccc(NC(=O)Nc2cccnc2)cc1Cl	1	0%	-27	13µM*	.	-2
S=c1[nH]nc(SCc2ccccc2)c2[nH]cnc12	0	-2%	2	3.5µM*	.	0
Cc1cc([N+](C)(C)C)cc(C)c1/C=C/c1ccnc2ccccc12	0	.	.	-71%	.	.
CCOc1ccc(-c2nnc(SCC(=O)NCCc3ccccc3)nc2-c2ccc(OCC)c(OC)c2)cc1OC	1	.	-17	.	.	.
Cc1ccc(NC(=S)NC(=O)c2cccs2)cc1F	1	-1%	-14	3.5µM*	.	0
SMILES	TRPML1 agonist	TSG101-PTAP inh	TRPML1 inh	BRCA1 expr act	PKM2 act	IL2 activator
O=C(CN1C(=O)CCC1=O)c1ccc(-c2ccccc2)cc1	1	-3%	-18	13µM*	-1%	1
Cc1cc(C)cc(OCCn2nnc3ccccc32)c1	2	-3%	12	11µM*	1%	0
CCOC(=O)C1(Cc2ccccc2)CCCN(C(=O)C=C(C)C)C1 (stereo not given)	-1	-4%	3	?	1%	-3
Oc1ccccc1-c1nnc(COc2ccccc2)o1	1	1%	-25	60%	?	2
CCOC(=O)CC(NC(=O)c1cc2cccc(OC)c2oc1=O)c1ccc(OC)cc1 (stereo not given)	-1	-3%	-9	13µM*	.	1
CN(C(=O)c1ccco1)c1nc(-c2ccc(F)cc2)cs1	0	-2%	-14	4.5µM*	-1%	1
COc1ccc(CCN(C)C(=O)CCc2nnc(-c3ccccc3)o2)cc1OC	0	0%	34	?	-19%	-4
CC(C)/C=C1\CCc2c([nH]c3ccccc23)C1=O	1	1%	43	14%	-4%	2
COC(=O)c1ccc(-c2ccc(OC)c(C3C4C=CCC(C)C4C(=O)N3Cc3ccccc3)c2)cc1 (stereo not given)	1	.	16	.	.	.
O=C(c1ccc2c(=O)n(CCc3ccccc3)c(=O)[nH]c2c1)N1CCN(C(=O)c2ccco2)CC1	0	.	.	0%	.	.
Cc1cccc2nc(CSc3ccc(Cl)cc3)cn12	2	1%	-21	4.5µM*	1%	-3
COc1ccc(C)cc1NC(=O)C(=O)NCC(c1cccnc1)N1CCc2ccccc21 (stereo not given)	2	.	-27	.	.	.
COc1ccc(Nc2ncnc3onc(C)c23)cc1Cl	0	.	69	-4%	.	.
CC(/C=N/NC(=O)c1cccnc1)=C\c1ccccc1	0	-1%	-16	3.2µM*	-12%	1
Cn1nc(-c2ccncc2)nc2c(=O)n(C)c(=O)nc1-2	0	.	.	-28%	.	.
CCOC(=S)SCC(=O)Nc1nccs1	0	0%	0	-10%	18µM*	-1
O=C(c1ccc(Cl)s1)N1CCc2ccccc21	3	-6%	-10	11µM*	-16%	-3
Cc1cnc(NC(=O)c2ccc3c(c2)OCCO3)s1	3	-2%	7	?	.	0
COc1cc2c(NC3CCN(C)CC3)nc(N3CCCN(C)CC3)nc2cc1OCCCCN	0	.	.	?	.	.
COc1ccc(/C=C2\SC(=O)N(CCNC(=O)C3CC4C=CC3C4)C2=O)cc1 (stereo not given)	-1	-8%	-16	5.6µM*	-2%	-1
COc1ccc(Cl)cc1C(=O)NC1=NCCS1	0	-1%	4	16%	-2%	0
N=C1/C(=C\c2coc3ccc(O)cc3c2=O)C(=O)N=C2SC=CN12	?	?	-18	-64%	28µM*	13
CCCCCCCCCCCCOC(=O)N1CCN(/[N+]([O-])=N/Oc2ccc([N+](=O)[O-])cc2[N+](C)=O)CC1	1	.	-8	10%	.	.
c1ccc(-n2nnc(-c3nccs3)n2)cc1	0	-8%	17	2.8µM*	.	0
O=[N+]([O-])c1ccc2c(c1)C=CC2	0	.	.	.	.	.
CC(C)Oc1ccc(C(=O)NCc2cccs2)cc1	0	1%	-6	13µM*	5%	0

Screens (PubChem BioAssay)
